# From PubChem BioAssay (EPA / NIEHS)
# Active and inactive are the calls of the source. Rule for the calls: active = hit-call score of the fitted dose curve at least 0.9, where 1 is the maximum; inactive = score below 0.9.
# What was measured:
# [1] = read-out: urokinase plasminogen activator (uPA), PLAU (gene 5328); assay: BSK_KF3CT_uPA: BioMAP Diversity Plus: KF3CT Assay for urokinase plasminogen activator (uPA) Biomarker Activity (AID 2283075); details: primary human keratinocytes with fibroblasts; actives raise or lower the signal
# Outline: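 Human keratinocyte plus foreskin fibroblast primary co-culture exposed to chemical for 24 h. uPA levels were quantified by ELISA, and activity was fitted bidirectionally against a DMSO negative-control baseline.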
# [2] = read-out: CD40, CD40 (gene 958); assay: BSK_LPS_CD40: BioMAP Diversity Plus: LPS Assay for CD40 Biomarker Activity (AID 2283076); details: primary human HUVEC with PBMC; actives raise or lower the signal
# Outline: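 ELISA readout of CD40 in HUVEC/PBMC co-culture (BSK_LPS system), 24 h post-dosing; bidirectional curve fit, DMSO baseline; parallel SRB total-protein staining for cytotoxicity.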
# [3] = read-out: E-selectin (Homo sapiens) (UniProt P16581); assay: BSK_LPS_Eselectin: BioMAP Diversity Plus: LPS Assay for Eselectin Biomarker Activity (AID 2283077); details: primary human HUVEC with PBMC; actives raise or lower the signal
# Outline: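 ELISA readout of E-selectin, 24 h post-dose, HUVEC + PBMC co-culture (LPS system). Gain or loss of signal vs DMSO baseline, bidirectional fit.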
# [4] = read-out: Interleukin-8 (IL8), CXCL8 (gene 3576); assay: BSK_LPS_IL8: BioMAP Diversity Plus: LPS Assay for Interleukin-8 (IL8) Biomarker Activity (AID 2283078); details: primary human HUVEC with PBMC; actives raise or lower the signal
# Outline: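 HUVEC + PBMC co-culture, LPS-activated; test chemicals dosed, IL-8 read by ELISA at 24 h. Bidirectional curve fit vs DMSO baseline (gain or loss of signal).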
# [5] = BSK_LPS_SRB: Viability Assessment in the BioMAP Diversity Plus: LPS Assay (AID 2283079); details: primary human HUVEC with PBMC;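 note: total protein by sulforhodamine B absorbance as a cytotoxicity measure; measured one day after compound addition; fitted in both directions against DMSO so loss or gain of signal counts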
# Outline: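 HUVEC + PBMC co-culture, LPS-stimulated; compound 24 h. 10% TCA fix, 0.1% SRB stain, A560. Bidirectional fit vs DMSO.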
# [6] = read-out: Interleukin-1 alpha (IL1a), IL1A (gene 3552); assay: BSK_LPS_IL1a: BioMAP Diversity Plus: LPS Assay for Interleukin-1 alpha (IL1a) Biomarker Activity (AID 2283080); details: primary human HUVEC with PBMC; actives raise or lower the signal
# Outline: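 HUVEC/PBMC co-culture, LPS system; 24 h after dosing; IL-1a by ELISA; gain or loss of signal fitted bidirectionally vs DMSO baseline.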
# [7] = read-out: Monocyte Chemoattractant Protein-1 (MCP1), CCL2 (gene 6347); assay: BSK_LPS_MCP1: BioMAP Diversity Plus: LPS Assay for Monocyte Chemoattractant Protein-1 (MCP1) Biomarker Activity (AID 2283081); details: primary human HUVEC with PBMC; actives raise or lower the signal;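 for AC50: secreted MCP-1 protein quantified by ELISA in culture supernatant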
# Outline: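 ELISA read-out of MCP-1 after 24 h chemical dosing of a human umbilical vein endothelial cell/peripheral blood mononuclear cell co-culture stimulated with LPS. Gain or loss of signal fitted relative to DMSO controls.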
# [8] = BSK_LPS_PGE2: BioMAP Diversity Plus: LPS Assay for Prostaglandin E2 (PGE2) Biomarker Activity (AID 2283082); details: primary human HUVEC with PBMC; actives raise or lower the signal;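 for AC50: secreted prostaglandin E2 measured by ELISA in LPS-stimulated co-culture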
# Outline: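 HUVEC plus human PBMC co-culture stimulated with LPS; secreted PGE2 quantified by ELISA 24 h after chemical dosing. Activity fitted bidirectionally against DMSO baseline; parallel SRB staining (0.1% SRB after 10% TCA fixation, 560 nm) flags overt cytotoxicity.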
# [9] = read-out: Macrophage colony-stimulating factor (MCSF), CSF1 (gene 1435); assay: BSK_LPS_MCSF: BioMAP Diversity Plus: LPS Assay for Macrophage colony-stimulating factor (MCSF) Biomarker Activity (AID 2283083); details: primary human HUVEC with PBMC; actives raise or lower the signal
# Outline: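 HUVEC + PBMC co-culture (human primary), 24 h post-dose; M-CSF by ELISA; gain/loss of signal fitted bidirectionally vs DMSO baseline.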
# [10] = read-out: Tissue Factor, F3 (gene 2152); assay: BSK_LPS_TissueFactor: BioMAP Diversity Plus: LPS Assay for Tissue Factor Biomarker Activity (AID 2283084); details: primary human HUVEC with PBMC; actives raise or lower the signal
# Outline: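 HUVEC/PBMC co-culture, LPS-activated; CD142 ELISA read 24 h post-dose; bidirectional curve fit vs DMSO negative control.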
# [11] = read-out: Tumor necrosis factor (Homo sapiens) (UniProt P01375); assay: BSK_LPS_TNFa: BioMAP Diversity Plus: LPS Assay for Tumour Necrosis Factor alpha (TNFa) Biomarker Activity (AID 2283085); details: primary human HUVEC with PBMC; actives raise or lower the signal
# Outline: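 Human umbilical vein endothelial cells co-cultured with PBMC and stimulated with LPS. TNFa was measured by ELISA 24 h after chemical dosing, fitted bidirectionally relative to DMSO.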
# [12] = read-out: Vascular cell adhesion molecule 1 (VCAM1), VCAM1 (gene 7412); assay: BSK_LPS_VCAM1: BioMAP Diversity Plus: LPS Assay for Vascular cell adhesion molecule 1 (VCAM1) Biomarker Activity (AID 2283086); details: primary human HUVEC with PBMC; actives raise or lower the signal
# Outline: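 Human umbilical vein endothelial cells co-cultured with PBMC and stimulated with LPS; VCAM-1 measured by ELISA 24 h after dosing. Bidirectional curve fitting against DMSO baseline; cytotoxicity tracked in parallel by SRB total-protein staining.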
# [13] = read-out: CD38, CD38 (gene 952); assay: BSK_SAg_CD38: BioMAP Diversity Plus: SAg Assay for CD38 Biomarker Activity (AID 2283087); details: primary human HUVEC with PBMC; actives raise or lower the signal
# Outline: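 Human HUVEC plus PBMC co-culture stimulated with superantigen; CD38 measured by ELISA 24 h after chemical dosing. Fluorescence read-out, bidirectional fit against DMSO; cytotoxicity tracked in parallel by SRB and Alamar Blue.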
# [14] = read-out: CD40, CD40 (gene 958); assay: BSK_SAg_CD40: BioMAP Diversity Plus: SAg Assay for CD40 Biomarker Activity (AID 2283088); details: primary human HUVEC with PBMC; actives raise or lower the signal
# Outline: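 HUVEC/PBMC co-culture, 24 h post-dose; CD40 by ELISA, fluorescence intensity; bidirectional fit vs DMSO negative control.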
# [15] = read-out: CD69, CD69 (gene 969); assay: BSK_SAg_CD69: BioMAP Diversity Plus: SAg Assay for CD69 Biomarker Activity (AID 2283089); details: primary human HUVEC with PBMC; actives raise or lower the signal;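 for AC50: cell surface CD69 protein quantified by ELISA with fluorescence detection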
# Outline: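 Values derive from bidirectional fitting relative to DMSO vehicle. Cells: umbilical vein endothelium plus peripheral blood mononuclear cells, treated 24 h before fluorescent ELISA for CD69.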
# [16] = read-out: Monocyte Chemoattractant Protein-1 (MCP1), CCL2 (gene 6347); assay: BSK_SAg_MCP1: BioMAP Diversity Plus: SAg Assay for Monocyte Chemoattractant Protein-1 (MCP1) Biomarker Activity (AID 2283090); details: primary human HUVEC with PBMC; actives raise or lower the signal
# Outline: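 MCP-1 levels in the endothelial–PBMC SAg co-culture were quantified by ELISA at 24 h post-dosing; both increases and decreases versus DMSO scored. Cytotoxicity monitored by SRB total protein in parallel cultures.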
# [17] = read-out: E-selectin (Homo sapiens) (UniProt P16581); assay: BSK_SAg_Eselectin: BioMAP Diversity Plus: SAg Assay for Eselectin Biomarker Activity (AID 2283091); details: primary human HUVEC with PBMC; actives raise or lower the signal
# Outline: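 E-selectin ELISA readout at 24 h post-dosing in human umbilical vein endothelial cell/PBMC co-culture; gain or loss of signal fitted relative to DMSO baseline.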
# [18] = read-out: Monokine induced gamma interferon (MIG), CXCL9 (gene 4283); assay: BSK_SAg_MIG: BioMAP Diversity Plus: SAg Assay for Monokine induced gamma interferon (MIG) Biomarker Activity (AID 2283092); details: primary human HUVEC with PBMC; actives raise or lower the signal
# Outline: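 Values reflect bidirectional fitting of ELISA-measured MIG against DMSO vehicle, taken 24 h after dosing of a co-culture of human umbilical vein endothelial cells and peripheral blood mononuclear cells.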
# [19] = BSK_SAg_PBMCCytotoxicity: PBMC Cytotoxicity Assessment in the BioMAP Diversity Plus: SAg Assay (AID 2283093); details: primary human HUVEC with PBMC;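 note: PBMC viability measured as Alamar Blue reduction fluorescence at 546/580 nm; fitted both ways against DMSO so a hit may be loss or gain of signal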;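 for AC50: PBMC superantigen activated with SEB plus TSST-1 one hour after compound addition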
# Outline: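 Human umbilical vein endothelial cells co-cultured with PBMC; PBMC (75,000/well) pre-treated with compound 1 h, then activated with SEB and TSST-1 (20 ng/mL final each) for 90 h. Alamar Blue added 6 h, fluorescence 546/580 nm; bidirectional fit versus DMSO.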
# [20] = read-out: Interleukin-8 (IL8), CXCL8 (gene 3576); assay: BSK_SAg_IL8: BioMAP Diversity Plus: SAg Assay for Interleukin-8 (IL8) Biomarker Activity (AID 2283094); details: primary human HUVEC with PBMC; actives raise or lower the signal
# Outline: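 Human umbilical vein endothelial cells co-cultured with PBMC, stimulated with superantigen; IL-8 measured by ELISA 24 h after chemical dosing. Bidirectional fitting versus DMSO; SRB staining in parallel cultures tracks cytotoxicity.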
# Tumor necrosis factor (Homo sapiens), sequence (P01375 whole entry, looked up): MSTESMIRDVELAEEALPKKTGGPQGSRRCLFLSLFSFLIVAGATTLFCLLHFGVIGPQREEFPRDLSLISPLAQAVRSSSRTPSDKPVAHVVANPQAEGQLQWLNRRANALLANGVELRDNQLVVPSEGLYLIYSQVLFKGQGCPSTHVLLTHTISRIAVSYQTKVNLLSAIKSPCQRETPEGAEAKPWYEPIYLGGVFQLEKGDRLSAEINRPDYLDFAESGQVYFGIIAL
# E-selectin (Homo sapiens), sequence (P16581 whole entry, looked up): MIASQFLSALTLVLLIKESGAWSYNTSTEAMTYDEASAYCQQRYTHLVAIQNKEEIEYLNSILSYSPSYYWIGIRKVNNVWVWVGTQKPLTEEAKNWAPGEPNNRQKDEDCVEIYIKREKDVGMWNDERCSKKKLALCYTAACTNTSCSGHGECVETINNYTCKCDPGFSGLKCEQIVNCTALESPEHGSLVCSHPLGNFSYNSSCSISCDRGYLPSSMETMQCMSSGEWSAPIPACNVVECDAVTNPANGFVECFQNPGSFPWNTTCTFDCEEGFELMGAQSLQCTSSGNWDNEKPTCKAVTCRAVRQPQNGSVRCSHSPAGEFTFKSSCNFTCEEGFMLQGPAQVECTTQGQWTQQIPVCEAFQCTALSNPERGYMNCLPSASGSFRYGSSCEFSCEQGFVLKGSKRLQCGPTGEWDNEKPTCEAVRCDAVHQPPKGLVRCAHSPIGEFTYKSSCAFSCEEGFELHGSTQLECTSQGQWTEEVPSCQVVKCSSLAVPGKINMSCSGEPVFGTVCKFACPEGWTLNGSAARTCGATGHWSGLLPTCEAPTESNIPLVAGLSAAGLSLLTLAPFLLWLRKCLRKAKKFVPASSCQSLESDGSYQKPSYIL
structure (smiles),measurement,setting,value
O=C(O)COc1cc(Cl)c(Cl)cc1Cl,outcome,[1],inactive
same,outcome,[2],inactive
same,outcome,[3],inactive
same,outcome,[4],inactive
same,outcome,[5],inactive
same,outcome,[6],inactive
same,outcome,[7],inactive
same,outcome,[8],inactive
same,outcome,[9],inactive
same,outcome,[10],inactive
same,outcome,[11],inactive
same,outcome,[12],inactive
same,outcome,[13],inactive
same,outcome,[14],inactive
same,outcome,[15],inactive
same,outcome,[16],inactive
same,outcome,[17],inactive
same,outcome,[18],inactive
same,outcome,[19],inactive
same,outcome,[20],inactive
O=[N+]([O-])c1cccc2ccccc12,outcome,[1],inactive
same,outcome,[2],inactive
same,outcome,[3],inactive
same,outcome,[4],inactive
same,outcome,[5],inactive
same,outcome,[6],inactive
same,outcome,[7],inactive
same,outcome,[8],inactive
same,outcome,[9],inactive
same,outcome,[10],inactive
same,outcome,[11],inactive
same,outcome,[12],inactive
same,outcome,[13],inactive
same,outcome,[14],inactive
same,outcome,[15],inactive
same,outcome,[16],inactive
same,outcome,[17],inactive
same,outcome,[18],inactive
same,outcome,[19],inactive
same,outcome,[20],inactive
Cc1ccc(OP(=O)(Oc2ccc(C)cc2C)Oc2ccc(C)cc2C)c(C)c1,AC50,[1],20 µM (active)
same,AC50,[2],6.48 µM (active)
same,outcome,[3],inactive
same,outcome,[4],inactive
same,outcome,[5],inactive
same,AC50,[6],5.81 µM (active)
same,AC50,[7],20 µM (active)
same,outcome,[8],inactive
same,AC50,[9],10.7 µM (active)
same,outcome,[10],inactive
same,AC50,[11],34.1 µM (active)
same,outcome,[12],inactive
same,outcome,[13],inactive
same,AC50,[14],20 µM (active)
same,AC50,[15],20 µM (active)
same,AC50,[16],5.89 µM (active)
same,outcome,[17],inactive
same,outcome,[18],inactive
same,AC50,[19],20 µM (active)
same,AC50,[20],4.7 µM (active)
CC(C)(C)c1ccccc1O,outcome,[2],inactive
same,outcome,[3],inactive
same,outcome,[4],inactive
same,outcome,[5],inactive
same,outcome,[6],inactive
same,AC50,[7],3.18 µM (active)
same,outcome,[8],inactive
same,outcome,[9],inactive
same,outcome,[10],inactive
same,outcome,[11],inactive
same,outcome,[12],inactive
same,outcome,[13],inactive
same,outcome,[14],inactive
same,outcome,[15],inactive
same,outcome,[16],inactive
same,outcome,[17],inactive
same,outcome,[18],inactive
same,outcome,[19],inactive
same,outcome,[20],inactive
Cc1cc(C)cc(C)c1,outcome,[1],inactive
same,outcome,[2],inactive
same,outcome,[3],inactive
same,outcome,[4],inactive
same,outcome,[5],inactive
same,outcome,[6],inactive
same,outcome,[7],inactive
same,outcome,[8],inactive
same,outcome,[9],inactive
same,outcome,[10],inactive
same,outcome,[11],inactive
same,outcome,[12],inactive
same,outcome,[13],inactive
same,outcome,[14],inactive
same,outcome,[15],inactive
same,outcome,[16],inactive
same,outcome,[17],inactive
same,outcome,[18],inactive
same,outcome,[19],inactive
same,outcome,[20],inactive
Oc1cccc(-c2ccccc2)c1,outcome,[1],inactive
same,AC50,[2],20 µM (active)
same,AC50,[3],32.5 µM (active)
same,outcome,[4],inactive
same,AC50,[5],29.8 µM (active)
same,outcome,[6],inactive
same,AC50,[7],4.9 µM (active)
same,AC50,[8],8.25 µM (active)
same,outcome,[9],inactive
same,AC50,[10],33.3 µM (active)
same,outcome,[11],inactive
same,AC50,[12],20 µM (active)
same,outcome,[13],inactive
same,AC50,[14],30.8 µM (active)
same,outcome,[15],inactive
same,AC50,[16],20 µM (active)
same,AC50,[17],33.6 µM (active)
same,outcome,[18],inactive
same,AC50,[19],32.1 µM (active)
same,outcome,[20],inactive
